# From PubChem BioAssay
# Exocytosis inh: blocks lytic granule exocytosis; inhibition, % at 10 µM; TALL-104 LAMP-1 surface exposure, flow cytometry; cells stimulated with thapsigargin and PMA; AID 651702; 360,000 tested, 0.66% active;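 active means inhibition above about 55%, limit read from the data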
# ABCB6 inh MLPCN: inhibitors of human ABC transporter ABCB6; Q9NP58; K562-ABCB6 porphyrin accumulation, flow cytometry, 1 h; hits give low values; fluorescence ratio to DMSO, % at 10 µM; 360,000 tested, 0.19% active; AID 602162;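 active means fluorescence ratio to DMSO below 75%, the collection mean minus 3 SD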;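 further: signal is porphyrin accumulated inside mitochondria; 100% equals median channel fluorescence of DMSO control wells; lower ratio means ABCB6 inhibition with less porphyrin fluorescence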
# Rev-erbA mod: modulates human Rev-erb alpha binding to DNA; Rev-erbα–FITC-DNA binding, fluorescence polarization, 90 min; activity, % at 10 µM; P20393; 370,000 tested, 0.79% active;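 active means activity above about 14%, limit read from the data; passing the limit was not always enough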;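 further: 0% = DMSO wells with 35 nM protein and 100% = DMSO wells with 750 nM protein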
# Target sequence (P20393 whole entry, looked up): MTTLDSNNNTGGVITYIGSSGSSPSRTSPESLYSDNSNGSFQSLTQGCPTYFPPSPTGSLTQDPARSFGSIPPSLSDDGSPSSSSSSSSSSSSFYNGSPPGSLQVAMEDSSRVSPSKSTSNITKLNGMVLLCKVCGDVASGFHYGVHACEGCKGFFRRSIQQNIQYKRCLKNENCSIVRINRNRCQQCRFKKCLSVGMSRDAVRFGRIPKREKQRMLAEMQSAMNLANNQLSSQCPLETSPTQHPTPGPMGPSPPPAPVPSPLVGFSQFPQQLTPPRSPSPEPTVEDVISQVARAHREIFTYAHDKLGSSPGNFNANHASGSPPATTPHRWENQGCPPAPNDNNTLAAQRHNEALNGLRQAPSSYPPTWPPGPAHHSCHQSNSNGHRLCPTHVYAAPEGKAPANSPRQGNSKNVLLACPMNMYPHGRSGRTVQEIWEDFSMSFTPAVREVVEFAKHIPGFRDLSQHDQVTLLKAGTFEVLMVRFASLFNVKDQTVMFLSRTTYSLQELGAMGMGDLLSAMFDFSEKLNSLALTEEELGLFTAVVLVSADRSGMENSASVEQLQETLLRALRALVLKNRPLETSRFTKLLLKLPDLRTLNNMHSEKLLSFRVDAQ
# PG9 binder: binds the HIV-1 gp120 antibody PG9 | TR-FRET gp120-PG9 antibody binding | inhibition, % at 6.7 µM | 360,000 tested, 0.43% active; in the data active means inhibition above about 8.5%
# VLA-4 inh: inhibition in a human VLA-4 binding assay; VLA-4 expressing cells, ligand binding flow cytometry; inhibition, % (about 7 µM as worked out from the volumes in the protocol); 330,000 tested, 0.2% active; P13612; in the data active means inhibition above about 50%
# ABCB6 inh CP1: human ABCB6 transporter inhibition; K562-ABCB6 porphyrin accumulation, flow cytometry, 1 h; hits give low values; AID 602430; ratio response (% of DMSO), % at 10 µM; shares compounds with ABCB6 inh MLPCN; 700 tested, under 10 active;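 active means repeat-averaged ratio response below 75% of DMSO, the collection mean minus 3 SD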;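 further: median porphyrin fluorescence at 575 nm with 488 nm excitation from mitochondria; lower ratio means less porphyrin signal so ABCB6 inhibition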
# PG9 binder conf: confirmation of small molecules binding HIV-1 gp120 antibody PG9; inhibition, % at 6.7 µM; 1,500 tested, 90% active; TR-FRET PG9 antibody binding, biochemical; shares compounds with PG9 binder; in the data active means inhibition above about 9%
# PGV04 counter: binds control antibody PGV04 in PG9 binder counter-screen | 1,500 tested, 95% active | shares compounds with PG9 binder | inhibition, % at 6.7 µM | TR-FRET PGV04 antibody-gp120 binding, biochemical; in the data active means inhibition above about 9.5%
# Exocytosis CP01: lytic granule exocytosis inhibition. shares compounds with Exocytosis inh. TALL-104 cells, LAMP-1 externalization, flow cytometry; stimulated with PMA plus thapsigargin. 1,500 tested, 11% active. inhibition, % at 10 µM; in the data active means inhibition above about 60%;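 further: 0% = stimulated vehicle wells and 100% = unstimulated wells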
# NR1D1 mod conf: Rev-erb alpha (human) modulation, hit confirmation; activation, % at 25 µM; Rev-erb alpha FITC-DNA binding, fluorescence polarization, 90 min; 3,000 tested, 61% active; shares compounds with Rev-erbA mod;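 active means activation at or above a set limit, or at least 3 SD above the negative control mean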;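 further: 0% = 35 nM protein with DMSO and 100% = 750 nM protein high control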
# RORg DNA counter: RORgamma DNA-binding activity, dose-response counter-screen; 910 tested, 8% active; purified RORgamma protein-FITC-DNA binding, fluorescence polarization; shares compounds with Rev-erbA mod; AID 1259320; IC50, µM;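 active means Compounds whose fitted half-maximal concentration for disrupting protein-DNA binding is below 10 micromolar; the record names Rev-erb in its text, so the target is in doubt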
# Numbers without * were called inactive; . = not tested or not shown; ! = not confirmed by another sample. The list is not random: actives were taken first. Their share in the collection is about 2%.
SMILES,Exocytosis inh,ABCB6 inh MLPCN,Rev-erbA mod,PG9 binder,VLA-4 inh,others
COc1ccc(Br)cc1CNCCc1ccc2c(c1)OCO2,59*,85,-3,-1,6,Exocytosis CP01=-4
CC1CCCN(c2ccc(C(=O)N3CCC4(CC3)OCCO4)cc2[N+](=O)[O-])C1 (centres undefined),-1,97,5,-1,2,
O=[N+]([O-])c1ccc(N2CCCC2)c2ccncc12,-3,92,36*,-7,-21,NR1D1 mod conf=35*;RORg DNA counter=>40
C=CC[C@]1(O)CCC2C3CCC4=CC(=O)CCC4=C3C=C[C@@]21C (some centres undefined),.,.,-5,.,.,
COc1ccc(Cn2c(N)c(C(=O)NCc3ccco3)c3nc4ccccc4nc32)cc1,59*,99,8,1,-25,Exocytosis CP01=18
C#C[C@@H]1CC2C3CCC4=C[C@@H](OC(C)=O)CCC4C3CC[C@]2(C)[C@H]1OC(C)=O (some centres undefined),.,.,6,.,.,
COc1ccc2c(c1)CC1(CN2C)C(=O)NC(=O)N(CCc2ccccc2)C1=O (centres undefined),0,98,0,-2,2,
O=C1CC[C@@]2(O)[C@H]3Cc4ccc(O)c5c4C2(CCN3CC2CC2)[C@H]1O5,.,.,-8,.,.,
CCCCCCCCCCCCCCCC[n+]1ccccc1,8,100,25*!,-1,.,NR1D1 mod conf=-3
Cc1c(C(=O)c2cccc3ccccc23)c2cccc3c2n1[C@H](CN1CCOCC1)CO3,15,97,27*,-3,8,NR1D1 mod conf=16*
COC(=O)C1C(c2ccc(F)cc2)CC2CCC1N2C (centres undefined),.,.,-2,1,.,
CCN1C(=O)C(=C/C=C/c2ccco2)C(=O)N(CC)C1=S,-2,126,-2,-2,-1,
O=[N+]([O-])c1ccc(NC2CCCC2)c2ccncc12,14,101,.,.,10,
CCOC(=O)[C@]12Cc3cc(C)ccc3[C@H]1N(C1CCCCC1)C(=O)c1cc(OC)ccc12,84*,93,-2,0,.,Exocytosis CP01=4
CCOC(=O)CNC(=O)N1Cc2cc(Br)ccc2-n2nncc2C1,.,.,-1,-1,.,
CCCCn1c(O)c(C(CC)=Nc2ccc(OC)cc2OC)c(=O)[nH]c1=O,0,101,-3,0,7,
C=CCN1CCc2cccc3c2[C@H]1Cc1ccc(O)c(O)c1-3,84*,102,-3,2,-4,Exocytosis CP01=27
CCN1C(=O)C(=C2C=C(C)N(Cc3ccco3)C(C)=C2)C(=O)N(CC)C1=S,2,90,2,20*,2,PG9 binder conf=22*;PGV04 counter=27*
O=[N+]([O-])c1c(Cl)c(Cl)c(Cl)c(Cl)c1Cl,14,97,-5,-1,.,
Nc1c2c(nc3ccccc13)CCN(Cc1ccccc1)C2,34,108,32*,-1,-42,NR1D1 mod conf=34*;RORg DNA counter=>40
CCN(CC)c1ccc(N=Cc2c(O)n(-c3ccccc3)c(=O)[nH]c2=O)cc1,2,100,0,-8,-23,
C=C(C)c1cccc(C(C)(C)NC(=O)NC2CN3CCC2CC3)c1 (centres undefined),1,96,38*,0,2,NR1D1 mod conf=46*
O=C(O)c1ccccc1-c1c2cc(Br)c(=O)cc-2oc2[c]([Hg])c(O)c(Br)cc12,.,.,118*,.,.,NR1D1 mod conf=79*
COc1ccc(-n2c(/C=C/c3ccc(O)c(OC)c3)nc3ccccc3c2=O)cc1,58*,108,2,-3,-229,Exocytosis CP01=-4
O=C(CCN1CCOCC1)NCC(=O)Nc1ccc(Br)cc1C(=O)c1ccccc1,-2,70*,0,2,1,ABCB6 inh CP1=100
SMILES,Exocytosis inh,ABCB6 inh MLPCN,Rev-erbA mod,PG9 binder,VLA-4 inh,others
CCOc1ccc(N)cc1,101*,101,2,-2,.,Exocytosis CP01=-12
Cc1cccc(C)c1-n1nnnc1C(CCc1ccccc1)N1CCC(n2c(=O)[nH]c3ccccc32)CC1 (centres undefined),91*,92,2,1,.,Exocytosis CP01=95*
O=C(NCCN1CCC2(CC1)C(=O)NCN2c1ccccc1)C(c1ccccc1)c1ccccc1,.,.,-3,-1,.,
CC(=O)N1CCC2(CC1)CC(=O)c1cc(OCC(=O)N3CCC4(CC3)OCCO4)ccc1O2,-3,96,-6,1,-4,
CN1C(=O)[C@@]23C[C@]4(c5c[nH]c6ccccc56)c5ccccc5N(S(=O)(=O)c5ccccc5)[C@@H]4N2C(=O)[C@@H]1SS3,.,.,-1,.,.,
Fc1ccc(CNCCc2c[nH]c3ccccc23)cc1,14,69*,2,0,0,ABCB6 inh CP1=100
CC(C)(N)Cc1ccccc1,.,.,1,.,.,
C[N+](C)(C)CC1CCCC(C[N+](C)(C)C)C1=O (centres undefined),-4,43*,-2,-1,.,ABCB6 inh CP1=68*
CCOC(=O)[C@]12Cc3cc(OC)ccc3[C@H]1N(C1CCCCC1)C(=O)c1cc(OC)ccc12,64*,100,4,0,.,Exocytosis CP01=0
COC(=O)C1(N(C)c2ccccc2)CCN(Cc2ccccc2)CC1,.,.,0,.,.,
Cn1c(O)c(/C=C2\C=Nc3ccccc32)c(=O)n(C)c1=O,-4,101,4,18*,5,PG9 binder conf=13*;PGV04 counter=28*
CN1C2CCC1CC(OC(=O)c1cccc(O)c1)C2 (centres undefined),-2,102,0,0,.,
CC(=O)N1CCC2(CC1)CC(=O)c1cc(OCC(=O)N3CCN(C)CC3)ccc1O2,-1,58*,-2,3,-1,ABCB6 inh CP1=101
CC(C)C(NC(=O)OCc1ccccc1)P(=O)(Oc1ccccc1)Oc1ccccc1 (centres undefined),.,.,7,.,.,
Fc1ccccc1CNCCc1c[nH]c2ccccc12,12,100,-1,-1,14,
CCOC(=O)C1CCCN(c2ccc([N+](=O)[O-])c3nonc23)C1 (centres undefined),-3,115,57*,-1,.,NR1D1 mod conf=57*;RORg DNA counter=2.5*
Cc1ccccc1CCC[C@H](CC1CCCCC1)CN(C)C(=O)Oc1ccccc1,.,.,4,.,.,
